Rows were chosen to be rich in hits. Some 2.4% of all compounds tested hit in one or more screens of this group.
D2 PAM-1 – positive allosteric modulators of human D2 dopamine receptor. P14416. 0.34% of 340,000 active. AID 485347. potentiation, % at 10 µM. HEK293 T-REx D2, calcium flux, EC20 dopamine potentiation;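 active means potentiation over 3 SD above the plate norm, cut at about 30% in these data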; further: 0% is about no effect
Target sequence (P14416 whole entry, looked up): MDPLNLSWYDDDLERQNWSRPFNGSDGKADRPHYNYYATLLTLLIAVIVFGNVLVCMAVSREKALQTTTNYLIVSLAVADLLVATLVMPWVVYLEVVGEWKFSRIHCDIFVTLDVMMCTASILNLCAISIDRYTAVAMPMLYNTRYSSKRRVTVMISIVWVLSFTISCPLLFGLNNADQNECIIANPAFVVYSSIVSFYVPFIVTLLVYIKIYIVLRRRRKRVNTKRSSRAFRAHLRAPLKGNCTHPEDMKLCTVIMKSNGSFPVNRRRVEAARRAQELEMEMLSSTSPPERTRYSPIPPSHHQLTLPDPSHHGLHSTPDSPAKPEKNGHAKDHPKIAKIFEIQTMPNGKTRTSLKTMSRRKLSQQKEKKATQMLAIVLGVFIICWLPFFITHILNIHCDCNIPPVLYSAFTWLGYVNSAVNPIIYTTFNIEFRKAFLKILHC
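Using a no-wash calcium dye in inducible, force-coupled HEK293 Trex cells expressing D2, we tracked fluorescence each second for 180 s after compound, then for 180 s after EC20 dopamine to detect augmented signalling.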
D2 PAM-2 – potentiates the human D2 dopamine receptor allosterically. P14416. DiscoveRx D2 beta-arrestin cells, luminescence, 90 min; 100% = 57 uM dopamine signal. potentiation, % (test concentration not listed). 0.23% of 360,000 active; in the data active means potentiation above about 50%; inconclusive means mostly about 30% to 49%
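PathHunter beta-arrestin assay in DiscoveRx D2 cells. Compounds were added with an EC20 of dopamine (50 nM final) for 90 min at 37 deg C. Luminescence was read 1 h after detection reagent, with 57 uM dopamine as the EC100 control.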
D2 antag – antagonizes the human D2 dopamine receptor. HEK293 TREx D2 cells, calcium flux, dopamine EC80. inhibition, % at 10 µM. 2% of 340,000 active; in the data active means inhibition above about 30%; inactive means below that, where a call was filed; further: 0% is about no effect
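Inhibition of EC80 dopamine-driven calcium flux, recorded kinetically, defines activity here; cells are a tetracycline-induced HEK293 T-REx line expressing force-coupled D2.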
D2 ag-1 – D2 dopamine receptor (human) agonism. 0.53% of 340,000 active. P14416. activation, % at 2 µM. HEK293 T-REx D2 cells, calcium flux agonist mode;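 active means activation over 3 SD above normal in the single-dose calcium agonist read, cut at about 30% in these data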; further: 0% is about no effect
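In this primary screen, compounds producing a positive calcium signal within 180 s of addition to tetracycline-induced, force-coupled HEK293 Trex D2 cells are flagged; cells are dye-loaded with a no-wash calcium kit beforehand.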
D2 ag-2 – activates the human D2 dopamine receptor; P14416; AID 624465; DiscoveRx PathHunter D2 beta-arrestin, luminescence, 90 min; 100% = 57 uM dopamine signal; 0.084% of 360,000 active; activation, % (concentration not given with the values); in the data active means activation above about 40%; inconclusive means between about 15% and that limit
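Agonist mode: compounds alone added to overnight-plated D2 PathHunter cells for 90 min at 37 C, with 57 uM final dopamine (EC100) defining full response. Beta-arrestin recruitment detected by chemiluminescent reagent, read after 1 h at ambient temperature.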
Starred values were filed as active, the others as inactive.

`COC(=O)COc1ccc2oc(=O)cc(-c3cc4cccc(OC)c4o3)c2c1` gave D2 PAM-1 0.6, D2 PAM-2 3.6, D2 antag 46.0*, D2 ag-1 0.1 and D2 ag-2 -0.3.
For Cc1cc(C)n(C(=O)CNC(=O)c2ccccc2F)n1 the results were D2 PAM-1 5.5, D2 PAM-2 -5.5, D2 antag 0.0, D2 ag-1 0.4 and D2 ag-2 -5.4.
`O=C1CN(C(=O)COc2ccc(Cl)cc2Cl)c2ccccc2N1` gave D2 PAM-1 -3.9, D2 PAM-2 2.6, D2 antag 30.2*, D2 ag-1 0.9 and D2 ag-2 -1.6.
Screening O=S(=O)(c1ccc(NC(=S)N/N=C/c2ccc(Oc3ccccc3)cc2)cc1)N1CCOCC1 returned D2 PAM-1 -11.6, D2 PAM-2 -4.7, D2 antag 7.6, D2 ag-1 0.8 and D2 ag-2 3.6.
Screening COc1ccc(-n2c(SCC(=O)N3CCOCC3)nc(O)c(Cc3ccccc3)c2=O)cc1 returned D2 PAM-1 -3.0, D2 PAM-2 -9.6, D2 antag 42.9*, D2 ag-1 0.9 and D2 ag-2 -2.6.
COc1ccc(Nc2nc3ccc(Cl)cc3nc2-n2nc(C)cc2C)cc1 was read as D2 PAM-1 3.9 and D2 ag-1 -0.3.
Screening COc1ccc(N(CC(=O)N/N=C/c2ccc(C(=O)O)cc2)S(=O)(=O)c2ccc(NC(C)=O)cc2)cc1 returned D2 PAM-1 -6.9, D2 PAM-2 -0.2, D2 antag 56.2*, D2 ag-1 0.5 and D2 ag-2 1.6.
COCCNC(=S)N(CCc1c(C)[nH]c2ccc(F)cc12)Cc1cccs1 was read as D2 PAM-1 -0.8, D2 PAM-2 -11.7, D2 antag 30.0*, D2 ag-1 2.0 and D2 ag-2 -0.5.
For Cc1cc(C(C)(C)C)ccc1OC(=O)C1=CC=CN2CCS(=O)(=O)N=C12 the results were D2 PAM-1 7.4, D2 PAM-2 1.4, D2 antag 40.2*, D2 ag-1 1.2 and D2 ag-2 -4.5.
O=C(NCC1CCCO1)c1ccc(NC(=O)c2cccc(Br)c2)cc1 (stereo unspecified) was read as D2 PAM-2 93.5* and D2 ag-2 6.5.
Screening COc1ccccc1Nc1nn2c(=O)c3ccc(C(=O)NCc4cccnc4)cc3nc2s1 returned D2 PAM-1 30.1*, D2 antag -17.7 and D2 ag-1 0.0.
For CCC1(CC)NC(=O)N(CC(=O)Nc2ccc(OCc3ccccc3)cc2)C1=O the results were D2 PAM-2 -23.4 and D2 ag-2 0.7.
Screening COc1cccc(-n2c(=O)c3c(C)c(C)sc3n(CC(=O)NCc3ccc(C)cc3)c2=O)c1 returned D2 PAM-1 5.6 and D2 ag-1 0.2.
`CCN(c1ncnc2c1c(-c1ccccc1)cn2-c1ccccc1)C1CCCCC1` gave D2 PAM-1 14.0 and D2 ag-1 -0.2.
`CCOCCCn1c(=N)c(C(=O)NC2CCCCC2)cc2c(=O)n3ccccc3nc21` gave D2 PAM-1 -3.3 and D2 ag-1 -1.2.
`CCN(c1ccccc1)S(=O)(=O)c1ccc2[nH]c(=O)c(=O)[nH]c2c1` gave D2 PAM-2 -4.4, D2 antag 32.9*, D2 ag-1 -3.1 and D2 ag-2 -6.4.
Screening OC(CCCN1CCCCC1)(c1ccccc1)c1ccccc1 returned D2 PAM-1 -27.9, D2 PAM-2 -25.4, D2 antag 80.1*, D2 ag-1 1.3 and D2 ag-2 -5.9.
For Cc1ccc(NC(=O)N2CCN(C/C=C/c3ccccc3)CC2)cc1 the results were D2 PAM-1 -0.1, D2 PAM-2 -3.1, D2 antag -8.8, D2 ag-1 0.5 and D2 ag-2 -2.4.
COc1ccc(-c2onc(C)c2C)cc1S(=O)(=O)NC1CCC(C)CC1 (stereo unspecified) was read as D2 PAM-1 0.3 and D2 ag-1 -0.2.
COc1ccc(N(CC(=O)NCCSCc2ccc(C)cc2)S(=O)(=O)c2ccccc2)cc1 was read as D2 PAM-1 7.1, D2 PAM-2 -14.9, D2 antag 30.8*, D2 ag-1 0.9 and D2 ag-2 0.1.
For CCCCNC1=CC(=O)C(=O)c2ccccc21 the results were D2 PAM-1 9.4, D2 PAM-2 -7.7, D2 antag 2.8, D2 ag-1 0.8 and D2 ag-2 51.5*.
`CC(C)(C)NC(=O)C1CC(=O)OC1(C)C` (stereo unspecified) gave D2 PAM-1 32.5*, D2 PAM-2 7.5, D2 antag -5.4, D2 ag-1 0.0 and D2 ag-2 -1.2.

Screening data (PubChem)
